Source: PubChem BioAssay (Broad Institute)
NSD2 HMT inh = NSD2 histone methyltransferase inhibitors, primary screen, biochemical, AlphaScreen, single concentration, set 2; Histone-lysine N-methyltransferase NSD2 (Homo sapiens), O96028; inhibition, % at 12.5 µM; hit rate 0.54% among 310,000; NSD2 peptide methylation, 120 min; in the data active = inhibition above about 50%
CDK5 inh = inhibitors of human CDK5/p35 kinase, primary screen, biochemical, single concentration. inhibition, % at 10 µM. Recombinant CDK5/p35, ADP-Glo luminescence, 60 min. hit rate 0.01% among 330,000;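 active = highest replicate inhibition of at least 50% and at least 75% of replicates reaching 50%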;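 also: plate controls were DMSO neutral control for no effect and GW8510 at 10 µM for full effect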
Target sequence (Q00535 whole entry, looked up): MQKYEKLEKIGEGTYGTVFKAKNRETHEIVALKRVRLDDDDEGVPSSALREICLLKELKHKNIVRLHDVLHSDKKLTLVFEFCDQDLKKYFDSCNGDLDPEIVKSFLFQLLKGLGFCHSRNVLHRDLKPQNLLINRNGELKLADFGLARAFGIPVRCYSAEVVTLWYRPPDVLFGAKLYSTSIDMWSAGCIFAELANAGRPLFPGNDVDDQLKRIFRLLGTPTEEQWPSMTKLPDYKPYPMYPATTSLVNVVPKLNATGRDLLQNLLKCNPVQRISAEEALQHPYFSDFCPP
Target sequence (Q15078 whole entry, looked up): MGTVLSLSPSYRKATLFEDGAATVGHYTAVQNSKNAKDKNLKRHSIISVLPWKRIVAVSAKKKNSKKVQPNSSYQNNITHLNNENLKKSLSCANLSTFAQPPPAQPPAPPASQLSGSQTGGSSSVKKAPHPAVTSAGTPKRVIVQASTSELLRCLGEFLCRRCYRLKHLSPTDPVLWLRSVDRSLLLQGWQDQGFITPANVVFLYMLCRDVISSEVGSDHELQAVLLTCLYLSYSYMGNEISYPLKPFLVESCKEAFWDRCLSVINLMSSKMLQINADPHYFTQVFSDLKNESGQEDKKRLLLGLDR
SUMO Mot1 rescue = yeast Mot1-301 growth rescue at high temperature, primary screen, SUMOylation pathway inhibitor project, S. cerevisiae, ATP luminescence, 38.5C | S. cerevisiae Mot1-301 growth rescue; percent above DMSO median, 100 means doubled | growth rescue, % at 18.8 µM | hit rate 1% among 320,000;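 active = every valid replicate shows activation above 250% relative to neutral control wells; inactive = the rest, any valid replicate at or below 250%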;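 also: OY570 slx delta 5 strain wells were the positive control but not used for scaling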
Casp6 inh = human caspase-6 inhibitors, primary screen, biochemical, VEID-R110 fluorescence, single point, set 2; P55212; purified caspase-6, Z-VEID-R110 cleavage fluorescence; inhibition, % at 12.5 µM; hit rate 0.53% among 350,000;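 active = mean inhibition across replicates at least about 35%, with every replicate also reaching that limit, limit read from the data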;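 also: 0% = median of neutral control wells and 100% = no fluorescence left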
Glyco luc inh = increase of ERlucT glycosylation luciferase signal, primary screen, N-linked glycosylation inhibitor project, D54 ERlucT cells, luminescence, set 2. reporter increase, % at 12.5 µM. hit rate 0.23% among 360,000. D54 ERlucT glycosylation luciferase reporter, 24 h; percent of 100 nM tunicamycin response;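 active = mean luciferase reporter signal, scaled so untreated is 0 and the glycosylation-blocking control 100, at or above a set limit in every replicate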;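 also: luciferase carries N-glycosylation sites so blocking glycosylation raises the light; 0% = median of neutral control wells and 100% = median of 100 nM tunicamycin wells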
ALR inh = inhibitors of human ALR sulfhydryl oxidase, primary screen, biochemical, H2O2 detection, HRP-luminol luminescence, single point; purified ALR, DTT oxidation; inhibition, % (concentration not given with the values); hit rate 3.8% among 290,000; AID 485317, 2010;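 active = mean replicate inhibition above about 79%, with every replicate also reaching it, limit read from the data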
* marks the source's active call; other numbers are inactive results; · = no result shown; ! = not active in a repeat. This is a sample that favours compounds with a hit; in the whole collection about 3.9% have one here.

SMILES | NSD2 HMT inh | CDK5 inh | SUMO Mot1 rescue | Casp6 inh | Glyco luc inh | ALR inh
Cn1cccc1/C=C1\SC(=Nc2ccccc2)NC1=O | 4.7 | -3.3 | 6.1 | 0.1 | 22.9 | 2.2
CSc1nc(-c2ccco2)nn1C(=O)c1ccc(C)cc1 | · | 0.7 | -18.4 | -0.2 | -3.2 | 97.2*
CC(=O)N1[C@H](CO)[C@H](c2ccccc2)C12CN(C(=O)c1cnccn1)C2 | · | · | · | -1.7 | · | ·
CCCNC(=O)N1C[C@@H](C)[C@H](OC)CN(C)C(=O)c2cc(NC(=O)CCC)ccc2OC[C@H]1C | · | · | · | -0.3 | · | ·
COCCNC(=O)c1cc2c3ccccc3n(C)c2s1 | 1.4 | -6.2 | -22.8 | · | 0.9 | 99.2*
Cc1noc(C)c1S(=O)(=O)Nc1ccc2c(c1)CC(=O)N([C@H](C)CO)C[C@@H](C)[C@H](CN(C)Cc1ccc(C(F)(F)F)cc1)O2 | · | · | · | -0.6 | · | ·
O=C(NCc1ccccn1)C(=O)NCC(c1ccco1)N1CCN(c2ccc(F)cc2)CC1 (configuration not stated) | -2.0 | 1.4 | -13.9 | 2.3 | -0.5 | 98.0*
COc1ccc(/C=N/N2CCOCC2)cc1O | -0.1 | 0.0 | -8.1 | · | 0.5 | 97.6*
O=C(CN1CCOCC1)NCC[C@@H]1CC[C@H](NC(=O)Nc2ccccc2)[C@H](CO)O1 | · | · | · | -1.7 | · | ·
COc1ccc2c3c(n(C)c2c1)[C@H](CO)N(CC1CC1)CC31CN(C(=O)c2ccc3c(c2)OCO3)C1 | · | · | · | -1.9 | · | ·
CCN(c1ccc(NC(=O)COC(=O)c2ccc3ccccc3n2)cc1)C(C)C | 9.8 | 0.4 | -5.9 | · | 3.2 | 96.0*
CN(C)c1ccc(/C=N/N=C2/SC(CC(=O)O)C(=O)N2c2ccc(O)cc2)cc1 (configuration not stated) | -1.3 | 2.4 | -4.3 | 4.3 | -2.5 | 97.3*
O=C(C[C@H]1C=C[C@H](NC(=O)Nc2ccccc2)[C@@H](CO)O1)NCc1ccccn1 | · | · | · | -4.6 | · | ·
CN(Cc1nc(-c2cccnc2)no1)S(=O)(=O)c1ccccc1 | 0.2 | 1.8 | -3.1 | · | -2.1 | ·
O=C(C1CC1)N1CCN=C1SCc1cccc(F)c1 | · | -0.5 | 5.4 | -1.6 | 0.8 | 99.0*
Cc1cccc(CSC2=NCCN2C(=O)c2ccc(S(=O)(=O)N(C)C)cc2)c1 | -1.6 | -0.4 | 19.3 | -2.9 | 0.9 | 14.0
O=C(O)COc1ccc(Oc2ccccc2)cc1 | 1.0 | 1.3 | -10.4 | · | 0.4 | -4.2
NS(=O)(=O)c1cc2c(cc1Cl)NC(C1C[C@H]3C=C[C@@H]1C3)NS2(=O)=O (some centres not stated) | · | -0.5 | 562.8*! | 2.4 | 2.3 | -6.3
Nc1c(C(=O)Nc2ccc(S(=O)(=O)N3CCCC3)cc2)sc2nc3ccc(OC(F)(F)F)cc3cc12 | 0.3 | 0.0 | 1.1 | · | 99.6* | -1.6
CCCc1cc(-c2n[nH]c(=S)n2C(C)c2ccccc2)cs1 (configuration not stated) | 7.6 | 2.2 | 57.5 | · | 0.2 | 14.7
COc1ccc(-c2nc(-c3cccnc3)no2)cc1OC | -0.7 | -2.7 | 27.2 | -0.9 | 0.0 | 1.5
C/C=C/c1cnc2c(c1)C(=O)N([C@@H](C)CO)C[C@@H](C)[C@@H](CN(C)S(=O)(=O)c1cn(C)cn1)O2 | · | · | · | 0.0 | · | ·
COc1ccc(NC(=O)N(C)C[C@H]2OCCCC[C@@H](C)Oc3ccc(NS(=O)(=O)c4cn(C)cn4)cc3C(=O)N([C@@H](C)CO)C[C@H]2C)cc1 | · | · | · | 0.1 | · | ·
Cc1cc(C)nc(SCc2nnc(SCC(=O)Nc3ccc(Cl)c(C(F)(F)F)c3)o2)n1 | -1.3 | 1.8 | -13.2 | · | 0.3 | -4.3
CCCCNC(=O)c1onc(CSc2ccc(F)c(F)c2)c1C(=O)O | · | 1.0 | 1.9 | -1.1 | 2.4 | 42.5
